Results: PubChem BioAssay AID933 (National Center for Advancing Translational Sciences (NCATS), 2007)
Records with an inconclusive call do not appear. A call without a number means that no potency is given here. Unmarked numbers belong to inactive results. The source made the active and inactive calls. The call rests on the fitted dose curve; in most records, active means well fitted activation curve with a large enough effect in the signal ratio, with a control signal flat; inconclusive means small, poorly fitted or top-dose-only effect, or a change in a side signal; inactive means flat fitted curve, though single readings scatter; the % refers to the signal ratio.

Target: Thyrotropin receptor (Homo sapiens) (UniProt P16473)
Sequence (P16473 whole entry, looked up): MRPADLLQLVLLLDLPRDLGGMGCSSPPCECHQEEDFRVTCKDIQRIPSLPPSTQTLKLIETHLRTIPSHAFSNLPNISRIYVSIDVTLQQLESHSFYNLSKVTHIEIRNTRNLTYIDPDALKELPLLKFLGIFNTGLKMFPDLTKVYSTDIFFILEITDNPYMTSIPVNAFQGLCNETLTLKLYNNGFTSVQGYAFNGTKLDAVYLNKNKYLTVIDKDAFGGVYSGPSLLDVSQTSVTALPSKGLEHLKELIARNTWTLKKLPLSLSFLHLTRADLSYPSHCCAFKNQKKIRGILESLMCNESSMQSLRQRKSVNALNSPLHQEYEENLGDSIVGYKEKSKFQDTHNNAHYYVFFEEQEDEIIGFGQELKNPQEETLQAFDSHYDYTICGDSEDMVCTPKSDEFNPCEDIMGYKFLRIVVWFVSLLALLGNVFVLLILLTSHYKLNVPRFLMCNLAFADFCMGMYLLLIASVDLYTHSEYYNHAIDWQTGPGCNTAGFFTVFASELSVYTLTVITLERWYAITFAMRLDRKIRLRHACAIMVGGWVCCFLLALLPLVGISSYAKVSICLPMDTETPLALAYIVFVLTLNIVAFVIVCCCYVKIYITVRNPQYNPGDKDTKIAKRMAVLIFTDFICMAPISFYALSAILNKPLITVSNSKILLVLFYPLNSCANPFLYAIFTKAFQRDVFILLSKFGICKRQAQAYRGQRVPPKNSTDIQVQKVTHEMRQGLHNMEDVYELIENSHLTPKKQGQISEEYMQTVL
Assay: Secondary Concentration-Response Assay for Agonists of the Thyroid Stimulating Hormone Receptor: HTRF Activity Detection;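 on activation: HEK 293 cells stably expressing human TSHR with RO 20-1724 phosphodiesterase inhibitor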
Outline: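 Orthogonal confirmation in a separate TSHR-transfected HEK 293 line: cells in medium with 10 % FCS and 100 uM RO 20-1724 got compound for 30 min at room temperature. cAMP was measured by HTRF (d2-cAMP/anti-cAMP antibody), 615/660 nm emission.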
Potency means the concentration at half of the fitted maximal effect.

Row | Compound | Potency | activation
1 | COc1ccc(C2Nc3ccccc3C(=O)N2Cc2ccco2)cc1COc1ccccc1 (configuration not stated) | inactive | –
2 | CCC(=O)Nc1ccc(OCc2cc(C3Nc4ccccc4C(=O)N3Cc3ccccc3)ccc2OC)cc1 (configuration not stated) | inactive | –
3 | COc1ccc(C2Nc3ccccc3C(=O)N2CCCN(C)C)cc1COc1ccc(NC(C)=O)cc1 (configuration not stated) | inactive | –
4 | O=C1c2ccccc2NC(c2cccc(O)c2)N1Cc1ccco1 (configuration not stated) | inactive | –
5 | COc1ccc(C2Nc3ccccc3C(=O)N2Cc2ccccc2)cc1COc1ccc(C(N)=O)cc1 (configuration not stated) | inactive | –
6 | CC(NC(=O)COC(=O)c1ccco1)C12CC3CC(CC(C3)C1)C2 (configuration not stated) | inactive | –
7 | CCc1ccccc1NC1=NCC(=O)N1Cc1ccc(OC)cc1 | – | 0.0927% [at 0.00035 µM]
8 | COc1ccc(C2Nc3ccccc3C(=O)N2Cc2ccco2)cc1COc1ccc(NC(C)=O)cc1 (configuration not stated) | 15.8 µM (active) | –
9 | CCCCN1C(=O)c2ccccc2NC1c1ccc(OC)c(COc2ccc(NC(C)=O)cc2)c1 (configuration not stated) | 20 µM (active) | –
10 | COc1cc(C2Nc3ccccc3C(=O)N2Cc2ccco2)ccc1O (configuration not stated) | inactive | –
11 | COc1cccc(OCc2cc(C3Nc4ccccc4C(=O)N3Cc3ccco3)ccc2OC)c1 (configuration not stated) | inactive | –
12 | Brc1ccc(Oc2nnnn2-c2ccccc2)cc1 | – | -1.07% [at 0.00035 µM]
13 | Cc1ccccc1NC(=O)CSc1nnc(-c2ccoc2C)n1CCc1ccccc1 | – | -0.0378% [at 0.00035 µM]
14 | CCOc1cc(C2Nc3ccccc3C(=O)N2Cc2ccco2)ccc1OCc1ccccc1Cl (configuration not stated) | inactive | –
15 | CC(=O)Nc1ccc(S(=O)(=O)N(C)c2ccccc2)cc1 | – | -0.796% [at 0.00035 µM]
16 | Cc1nn(C)c(C)c1S(=O)(=O)N(CC(=O)Nc1nccs1)c1ccc(C(C)C)cc1 | – | 0.117% [at 0.00035 µM]
17 | COc1ccc(/C=N/NC(=O)c2ccn[nH]2)cc1COc1ccc(F)cc1 | inactive | –
18 | CCOc1ccc(S(=O)(=O)NCc2ccccc2Cl)cc1C(N)=O | inactive | –
19 | O=C(COC(=O)C12CC3CC(CC(C3)C1)C2)NCC1CCCO1 (configuration not stated) | inactive | –

Row | Compound | Potency | activation
20 | O=C1CC(c2ccco2)CC2=C1C(c1cccnc1)n1nc(C(F)(F)F)nc1N2 (configuration not stated) | inactive | –
21 | CCOC(=O)c1ccc(NC(=O)c2ccc(CN3CCOCC3)cc2)cc1 | – | 0.768% [at 0.00035 µM]
22 | O=C(COC(=O)C12CC3CC(CC(O)(C3)C1)C2)NCc1ccco1 | inactive | –
23 | COc1ccc(/C=C2/C(=O)NC(=O)N(Cc3ccco3)C2=O)cc1COc1ccc(NC(C)=O)cc1 | inactive | –
24 | COc1ccc(C2Nc3ccccc3C(=O)N2Cc2ccco2)cc1COc1ccc(F)cc1 (configuration not stated) | inactive | –
25 | COC(=O)c1cc(C(=O)OC)cc(N2C(=O)CC(Sc3nc(C)cc(C)n3)C2=O)c1 (configuration not stated) | – | -0.898% [at 0.00035 µM]
26 | COc1ccc(O)c(-c2nc3ccccc3c(=O)n2Cc2ccccc2)c1 | inactive | –
27 | COc1cccc(CN2C(=O)CN(C3CCCCC3)C(=O)C2c2ccc(F)cc2)c1 (configuration not stated) | – | 0.406% [at 0.00035 µM]
28 | COc1ccc(CN(Cc2ccccc2)C(=O)CN2CCN(C)CC2)cc1COc1ccc(NC(C)=O)cc1 | inactive | –
29 | COc1cccc(-c2nc(SC)nc3sc(C(=O)NC(C)(C)C)c(N)c23)c1 | inactive | –
30 | CCN(CC)CCN1C(=O)c2ccccc2NC1c1ccccc1F (configuration not stated) | inactive | –
31 | COc1ccc(CN(Cc2ccccc2)C(=O)c2ccccc2O)cc1 | inactive | –
32 | CC1(C)CC2CC(C)(CN2S(=O)(=O)c2ccc(N)cc2)C1 (configuration not stated) | – | -0.162% [at 0.00035 µM]
33 | COc1ccc(C2Nc3ccccc3C(=O)N2c2ccc(C)cc2)cc1Cn1cc([N+](=O)[O-])cn1 (configuration not stated) | inactive | –
34 | COc1ccc(C2Nc3ccccc3C(=O)N2c2ccccc2)cc1COc1ccccn1 (configuration not stated) | inactive | –
35 | COc1ccc(-c2nc3ccccc3n2Cc2ccccc2)cc1COc1ccc(NC(C)=O)cc1 | inactive | –
36 | O=C(c1ccc(Br)o1)N(Cc1ccccc1)c1ccccn1 | – | 0.801% [at 0.00035 µM]
37 | CC(=O)Nc1cccc(OCc2cccc(C3Nc4ccccc4C(=O)N3Cc3ccco3)c2)c1 (configuration not stated) | inactive | –
38 | COc1ccc(C2Nc3ccccc3C(=O)N2Cc2ccccc2)cc1CSc1ccccn1 (configuration not stated) | inactive | –

Row | Compound | Potency | activation
39 | Cc1occc1-c1nnc(SCC(=O)Nc2ccccc2)n1C(C)c1ccccc1 (configuration not stated) | – | 0.0209% [at 0.00035 µM]
40 | COc1ccc(CN(Cc2ccccc2)C(=O)c2ccc(NC(C)=O)cc2)cc1COc1ccc(NC(C)=O)cc1 | inactive | –
41 | COc1ccc(C(=O)N(Cc2ccccc2)Cc2ccc(OC)c(COc3ccc(NC(C)=O)cc3)c2)cc1 | 12.6 µM (active) | –
42 | COC(=O)C1=C(C)OC(N)=C(C#N)C1C1CCCCC1 (configuration not stated) | – | -0.764% [at 0.00035 µM]
43 | CCCN1C(=O)c2ccccc2NC1c1ccc(OC)c(CSc2ccccn2)c1 (configuration not stated) | inactive | –
44 | COc1ccc(C2Cc3ccccc3C(=O)N2Cc2ccccc2)cc1COc1ccc(NC(C)=O)cc1 (configuration not stated) | 10 µM (active) | –
45 | COc1cccc2cc(C(=O)N(Cc3cccs3)Cc3cccs3)c(=O)oc12 | inactive | –
46 | COc1cc(C2Nc3ccccc3C(=O)N2c2ccccc2)c(Br)cc1OCC(=O)O (configuration not stated) | inactive | –
47 | COc1ccc(N2C(=O)c3ccccc3NC2c2ccc(OC)c(COc3ccc(NC(C)=O)cc3)c2)cc1 (configuration not stated) | inactive | –
48 | COc1ccc(C=O)cc1COc1ccc(NC(C)=O)cc1 | inactive | –
49 | CC(=O)Nc1ccc(OCc2cccc(C3Nc4ccccc4C(=O)N3Cc3ccco3)c2)cc1 (configuration not stated) | inactive | –
50 | COc1ccc(C2Nc3ccccc3C(=O)N2c2ccc(Cl)cc2)cc1Cn1cc([N+](=O)[O-])cn1 (configuration not stated) | inactive | –
51 | COc1ccc(C2Nc3ccccc3C(=O)N2Cc2ccccc2)cc1COc1ccc([N+](=O)[O-])c(C)c1 (configuration not stated) | inactive | –
52 | CCCN1C(=O)c2ccccc2NC1c1cc(OC)c(OC)c(OC)c1 (configuration not stated) | inactive | –
53 | COC(=O)C1=C(C)NC(=O)NC1c1cn(-c2ccccc2)nc1-c1cccs1 (configuration not stated) | – | -0.246% [at 0.00035 µM]
54 | O=C1c2ccccc2NC(c2ccc(Cl)cc2Cl)N1Cc1ccccc1 (configuration not stated) | inactive | –
55 | COc1ccc(C(=O)N(Cc2ccco2)Cc2cccs2)c(O)c1 | 50.1 µM (active) | –
56 | Cc1ccccc1N1C(=O)c2ccccc2N2C(=O)c3ccccc3C12 (configuration not stated) | inactive | –
57 | O=C1c2ccccc2NC(c2cccc(F)c2)N1Cc1ccco1 (configuration not stated) | inactive | –
